Source: PubChem BioAssay
CtBP-E1A blk: inhibitors of CtBP/E1A interaction; AlphaScreen GST-E1A/His-CtBP binding, 1536-well; active compounds read low; AID 651724; 340,000 tested, 0.49% active; activity change, % (concentration not given with the values); in the data active means activity change below about -65%; inconclusive means mostly about -30% to -63%; further: on the % scale 0 is the no-effect control and ±100 the full control effect
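In 5 uL wells, 23 nL compound meets equimolar GST-E1A and His-CtBP (5X stock 125 nM each) for 2 h, 37 °C. Beads (5X, 50 ug/mL) then 1 h, 37 °C, dark.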
Six1-Eya2 inh: Six1/Eya2 interaction inhibition. AlphaScreen GST-Six1/His-Eya2 binding, biochemical; active compounds read low. AID 651725. 360,000 tested, 0.56% active. activity change, % (no concentration beside the values). Q15475+O00167; in the data active means activity change below about -65%; inconclusive means mostly about -30% to -63%; further: on the % scale 0 is the no-effect control and ±100 the full control effect
Target sequence (O00167 whole entry, looked up): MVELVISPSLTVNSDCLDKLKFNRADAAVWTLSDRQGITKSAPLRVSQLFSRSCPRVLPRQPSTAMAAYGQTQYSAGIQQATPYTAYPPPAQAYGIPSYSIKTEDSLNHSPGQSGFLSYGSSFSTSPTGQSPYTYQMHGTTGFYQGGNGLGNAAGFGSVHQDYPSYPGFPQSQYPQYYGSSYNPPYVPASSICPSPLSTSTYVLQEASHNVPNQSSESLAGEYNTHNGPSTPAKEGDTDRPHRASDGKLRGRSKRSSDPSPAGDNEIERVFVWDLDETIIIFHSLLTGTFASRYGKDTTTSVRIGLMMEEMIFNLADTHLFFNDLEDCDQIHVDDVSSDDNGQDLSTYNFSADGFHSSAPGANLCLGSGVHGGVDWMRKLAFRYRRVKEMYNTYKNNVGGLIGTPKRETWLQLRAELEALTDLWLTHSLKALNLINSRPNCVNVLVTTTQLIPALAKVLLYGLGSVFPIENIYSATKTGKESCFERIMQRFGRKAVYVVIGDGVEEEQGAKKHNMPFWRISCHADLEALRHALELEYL
Target sequence (Q15475 whole entry, looked up): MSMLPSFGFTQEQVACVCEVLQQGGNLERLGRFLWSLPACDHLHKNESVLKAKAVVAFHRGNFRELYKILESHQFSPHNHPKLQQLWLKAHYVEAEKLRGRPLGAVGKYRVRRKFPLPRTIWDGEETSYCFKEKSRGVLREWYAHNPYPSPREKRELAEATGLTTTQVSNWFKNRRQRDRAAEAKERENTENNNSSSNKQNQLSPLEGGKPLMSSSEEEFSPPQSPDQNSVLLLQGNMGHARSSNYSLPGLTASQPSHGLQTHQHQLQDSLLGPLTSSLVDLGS
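Six1/Eya2 binding was read as AlphaScreen signal after compounds were pinned into GST-Six1 plus His-tagged Eya2 (5X stock 250/500 nM) in pH 8.0 Tris/NaCl/TCEP buffer, beads added, then incubated 1 h, 37 C, dark.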
RORg inh: ROR gamma (mouse) transcription inhibition; Potency, µM (titrated, usually from 53.6 µM), for the others: at the highest dose activity change, negative = inhibition, most hits filed as inhibitors; Drosophila S2 Gal4-RORgamma UAS-luciferase reporter, 20 h; P51450; 310,000 tested, 5.4% active; further: potency means the concentration at half of the fitted maximal effect; on the % scale 0 is the no-effect control and ±100 the full control effect; nearly all actives have a fitted effect of over 60% in size
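In this cell-based reporter format, copper sulfate (700 uM final) drives Gal4–ROR gamma fusion expression from a metallothionein promoter in Drosophila Schneider cells; compounds preincubated 1 hr, reporter read after 20 hr at ambient temperature.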
MBNL1 CUG block: MBNL1-poly(CUG) RNA binding inhibition; TR-FRET MBNL1-His/biotin-(CUG)12 binding, 665/545 ratio; Q9NR56; 280,000 tested, 0.036% active; Potency, µM (doses to about 57.5 µM), without a hit: at the top dose activity change, negative = inhibition, hits mostly inhibitors; active means well fitted inhibition curve with a large enough effect in the signal ratio, with a control signal flat, not every such curve was filed as active; inconclusive means small, poorly fitted or top-dose-only effect, or effect the other way, or a change in a side signal; inactive means no such curve, though single readings can be large or run the other way; the % refers to the signal ratio; further: potency means the concentration at half of the fitted maximal effect; on the % scale 0 is the no-effect control and ±100 the full control effect
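TR-FRET readout: Ex 340 nm, 665/545 nm emission ratio, normalized to buffer-only (basal) and MBNL1-(CUG)12 controls. Complex of MBNL1-His with Biotin-(CUG)12, compounds 92 nM–58 uM, incubated 60 min at room temperature.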
VP16 counter: inhibits Gal4-VP16 luciferase reporter, ROR gamma counter-screen. AID 2546. Potency, µM (series often up to 53.6 µM), without a hit: at the highest dose activity, negative = inhibition, hits mostly inhibitors. Drosophila S2 Gal4-VP16 UAS-luciferase, luminescence, 20 h. 310,000 tested, 3.5% active;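 further: Gal4-VP16 expression switched on by copper sulfate through the metallothionein promoter; potency means the concentration at half of the fitted maximal effect; on the % scale 0 is the no-effect control and ±100 the full control effect; nearly all actives have a fitted effect of over 50% in size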
CBFb-RUNX1 inh: CBF-beta/RUNX1 interaction disruption. AlphaScreen CBFb-His/RUNX1-biotin binding, biochemical. 230,000 tested, under 10 active. Potency, µM (doses to about 59.8 µM), inactives show top-dose activity, negative = inhibition, actives largely listed as inhibitors. Q01196+Q13951; further: % of control where 0% means no effect
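His-tagged CBF-beta and biotinylated RUNX1 (30 nM each) were premixed 20 min at room temperature, exposed to compound for 15 min, then given nickel-chelate and streptavidin AlphaScreen beads (50 ng each). After 90 min, AlphaScreen signal was read.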
* = called active by the depositor; ? = inconclusive; / = no result shown; [ ] = dose if it differs, or a comment. In the library only some 5.5% were active in any assay of this set; here they are far more common. Unless noted, the call rests on the fitted dose curve; in most records, active means well fitted curve in the direction sought with a large enough effect; inconclusive means small, poorly fitted or top-dose-only effect, or another doubt; inactive means no such curve, though single readings can be large; an effect the other way counts as inactive or inconclusive.

SMILES	CtBP-E1A blk	Six1-Eya2 inh	RORg inh	MBNL1 CUG block	VP16 counter	CBFb-RUNX1 inh
Cc1nn(C)c(C(=O)NN)c1Cl	4.3	6.2	11.2µM*	-1.5%	-4.6%	-3.5%
COC(=O)N1CCC2(CCN(Cc3ccc(C#N)cc3)CC2)CC1	/	/	?	/	-26.8%	/
O=C(NN1C(=O)/C(=C/c2cccs2)SC1=S)c1ccncc1	-72.0*	-69.7*	-4.8%	?	10.7%	-12.4%
CC1CCCCC1NC(=O)CCNS(=O)(=O)c1cc(Br)cnc1N (configuration not stated)	/	3.8	7.0%	-3.0%	-3.9%	/
Cc1oc(-c2ccccc2Cl)nc1CN1CCCC1c1ccc(F)cc1 (configuration not stated)	-2.8	4.2	11.2µM*	-8.7%	-11.5%	-2.9%
CC1=CCC[C@H]2[C@H](C1)C(=O)C[C@@H](C)[C@]2(C)CC/C(=C/CO)CO	7.6	14.3	/	/	/	/
CCn1c(=O)cc(OCC(=O)NCc2ccc(C)o2)c2ccccc21	-10.8	-1.7	14.1µM*	3.8%	7.3%	-12.8%
CCCCC/C=C\C/C=C\CCCCCCCC(=O)O[C@@H](CO)COC(=O)CCCCCCCCCCCCCCCCC	/	/	1.6%	/	10.2%	7.2%
CCN(CC)CCn1c(-c2ccccc2)nc2c(NCCO)nc(C)nc21	/	/	-27.3%	/	-4.6%	2.7%
CCCCN1C(=S)NC[C@@H]1Cc1ccccc1	2.3	4.3	1.78µM*	4.0%	7.94µM*	0.7%
CCCCCC(=O)NNC1CC(=O)N(c2ccccc2)C1=O (configuration not stated)	6.2	7.1	-1.7%	-7.7%	1.6%	-1.2%
CCOc1ccccc1OCCCC(=O)Nc1nc2ccccc2[nH]1	0.8	5.7	?	1.8%	-11.0%	14.9%
Cc1c(Br)c(=O)oc2c(Br)c(O)ccc12	2.2	1.6	3.2%	35.9%	0.8%	?
Cc1c(O)ccc(/C=N/Nc2nc(-c3cccnc3)nc3ccccc23)c1O	/	-68.1*	4.47µM*	/	17.8µM*	-26.9%
CC(=O)c1ccccc1NS(=O)(=O)c1cccc2nonc12	2.4	-8.3	-30.0%	8.2%	-0.3%	/
O=c1c2ccccc2sn1-c1nccs1	-8.4	-7.2	8.91µM*	-2.4%	?	-8.9%
Cn1c2ccccc2c2cnn(CC(=O)Nc3ccc(F)cc3F)c(=O)c21	10.9	0.7	-5.8%	5.4%	3.3%	0.6%
C/C(=N\Nc1nc2c(s1)CCCC2)c1ccccc1	-21.2	-12.0	12.6µM*	12.3%	?	-28.5%
COc1ccccc1NS(=O)(=O)c1cc(NC(=O)c2ccncc2)ccc1N1CCOCC1	-24.0	-21.1	43.6%	-25.5%	-3.1%	-1.2%
CC1CN(C(=S)SCC(=O)c2ccc([N+](=O)[O-])cc2)CC(C)O1 (configuration not stated)	-25.9	-26.5	18.4%	?	2.6%	/
O=C(Nc1ccc2c(c1)OCCO2)c1ccccc1F	3.8	-1.4	?	-5.8%	?	-4.7%
O=C(CSc1nnc(-c2cc3ccccc3cc2O)n1Cc1ccco1)c1ccc(F)cc1	-14.3	-7.2	-32.6%	11.6%	14.1µM*	?
Cc1ccc(/C=N/n2c(C3CCCCC3)n[nH]c2=S)s1	-7.9	2.5	3.16µM*	/	3.16µM*	-1.5%
COC(=O)c1ccc(C)c(NC(=O)C(CCSC)NC(=O)c2cc(OC)c(OC)c(OC)c2)c1 (configuration not stated)	-0.2	-13.1	-14.7%	-9.0%	4.7%	/
O=C(Nc1ccccc1C(=O)O)c1cc(S(=O)(=O)NCc2ccccc2)ccc1Cl	-1.5	-17.5	13.4%	-0.4%	1.1%	/
SMILES	CtBP-E1A blk	Six1-Eya2 inh	RORg inh	MBNL1 CUG block	VP16 counter	CBFb-RUNX1 inh
COC(=O)c1ccc(N(C(=O)CNC(=O)c2ccco2)C(C(=O)NCC2CCCO2)c2ccc(OC)c(OC)c2)cc1 (configuration not stated)	15.2	7.1	-0.7%	-1.6%	0.8%	/
CCOc1ccc(NC(=S)NC(=O)Cc2ccccc2)cc1	/	2.2	3.98µM*	0.2%	10µM*	/
O=C(NCc1cccc(Cl)c1)c1cc(COc2ccc3ncccc3c2)on1	-15.6	-13.2	-70.7%	-1.7%	10µM*	6.8%
O=C(NCc1ccncc1)[C@@H]1CCCN1C(=O)[C@@H]1CCCN1C(=O)c1ccccc1	0.6	-4.5	/	/	/	/
O=C(c1ccco1)N1CCN(C2CN(Cc3ccc(F)cc3)S(=O)(=O)C2)CC1 (configuration not stated)	-5.5	2.5	/	/	/	/
Cc1ccc(-c2csc3nc[nH]c(=S)c23)cc1C	-0.7	-23.6	0.447µM*	/	?	4.2%
Clc1ccc2[nH]c3c(NCCN4CCOCC4)ncnc3c2c1	-12.4	-3.2	26.0%[0.365 µM]	0.5%	/	8.9%
O=C(Nc1cccc(Cl)c1)c1ccccc1	-16.1	10.7	/	/	/	/
COc1ccc(OCc2cccc(C(=O)NN)c2)cc1	-13.1	-5.5	14.1µM*	-10.4%	?	-0.7%
O=C(c1ccc(N2CCN(C(=O)c3ccc(F)c(F)c3)CC2)cc1)c1cccc(F)c1	4.5	15.6	1.78µM*	-1.4%	?	/
COc1ccc(O)c(/C=N/NC(=O)c2ccc(CSc3nc(C)cc(C)n3)cc2)c1	?	?	1.26µM*	-3.7%	2.51µM*	?
O=C(N/N=C(\c1ccccc1)c1ccccn1)c1cccc([N+](=O)[O-])c1	/	-90.9*	0.447µM*	?	-13.4%	?
COC(=O)[C@]12CCCCC=C1N(Cc1ccccc1)C(=O)[C@H](CC(=O)NCC13CC4CC(CC(C4)C1)C3)C2	-7.0	-12.3	/	/	/	/
CCc1ccc(CN(C)C(=O)C2CCC(=O)N(Cc3ccccn3)C2)cc1 (configuration not stated)	8.1	9.6	17.3%	-4.3%	-10.5%	/
O=C(Nc1nnc(C2=COCCO2)o1)c1ccc(S(=O)(=O)N2CCCCC2)cc1	-9.4	-5.9	1.26µM*	5.7%	3.16µM*	-22.5%
CC(=O)Nc1ccc(NC(=S)NC(=O)/C=C/c2ccco2)cc1	0.1	-14.9	20.0%	?	17.4%	/
CCOC(=O)C1=CC[C@@H](c2ccccc2Cl)N(S(=O)(=O)c2ccc(C)cc2)[C@H]1C(=O)OCC	-3.1	-5.6	/	/	/	/
CCN(CC)S(=O)(=O)c1ccc(N/N=C/c2cc(OC)ccc2O)nc1	?	?	4.47µM*	-2.5%	11.2µM*	?
O=c1cc(Cn2ccnc2)c2cc(O)ccc2o1	8.0	0.0	-6.3%	?	-3.4%	/
Cc1ccc(C(=O)/C=C/Nc2ccccc2C(N)=O)o1	9.6	-0.3	-28.9%	?	11.3%	1.7%
Cc1c(CC(=O)O)c(=O)oc2cc3occ(-c4ccccc4)c3cc12	0.0	-3.4	17.5%	-2.5%	22.0%	/
O=C(Nc1nc(-c2ccccn2)cs1)c1cc(S(=O)(=O)N2CCOCC2)ccc1F	?	-89.7*	/	/	/	/
